In the supplement of paper PMC9262897, “Low-cost anti-mycobacterial drug discovery using engineered E. coli” (Nature Communications, 2022):
Where a name gives a salt, the structure may show the parent alone. ± gives the standard deviation of the averaged measurements.

Assays:
Test in all cases: growth (OD600 after 10 h); higher = more growth (less inhibition)
[1] = tested on: E. coli TESEC Alr+ wild-type control; conditions: compound 0.1 mM; raw OD600 reference: median of DMSO wells 0.241, cell-free background 0.041
Procedure: (§1)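 TESEC Mtb Alr E. coli, or the Alr+ wild-type control, in 384-well plates with Prestwick library compounds at 0.1 mM and 1% DMSO, across arabinose induction levels of 1E3 to 1E7 nM. Growth is read as OD600 after 10 h at 37 °C in triplicate biological replicates.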

[2] = tested on: E. coli TESEC Mtb Alr; conditions: compound 0.1 mM
Procedure: as §1

[3] = tested on: E. coli TESEC Mtb Asd; conditions: compound 0.1 mM
Procedure: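 TESEC E. coli strains in which the native enzyme is deleted and replaced by arabinose-inducible Mtb Asd, DapB, CysH or TrpD, each grown in its selective medium. Strains were screened against the Prestwick library at 0.1 mM and 1% DMSO in 384-well format at low and high arabinose induction. Growth is read as OD600 after 10 h in triplicate.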

[4] = tested on: E. coli TESEC Alr+ wild-type control; conditions: compound 0.1 mM; raw OD600 reference: median of DMSO wells 0.49, cell-free background 0.052
Procedure: (§2)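 TESEC Mtb Alr E. coli (ΔaraC ΔtolC ΔentC Δalr ΔdadX, arabinose-inducible Mtb Alr) or the Alr+ wild-type control strain, grown in defined M9-fructose medium without D-alanine in 96-well plates with Prestwick library compounds at 0.1 mM and 1% DMSO. Low Alr induction is 0.1 µM arabinose and high induction is 10 mM arabinose.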

[5] = tested on: E. coli TESEC Mtb Alr; conditions: compound 0.1 mM; remark: listed apart in the source
Procedure: as §2

[6] = arabinose 1000 nM, raw OD600 reference: median of DMSO wells 0.294, cell-free background 0.041
[7] = arabinose 10000 nM, raw OD600 reference: median of DMSO wells 0.264, cell-free background 0.041
[8] = arabinose 100000 nM, raw OD600 reference: median of DMSO wells 0.201, cell-free background 0.041
[9] = arabinose 1000000 nM, raw OD600 reference: median of DMSO wells 0.193, cell-free background 0.041
[10] = arabinose 10000000 nM, raw OD600 reference: median of DMSO wells 0.146, cell-free background 0.041
[11] = arabinose induction (level): High, raw OD600 reference: median of DMSO wells 0.331, cell-free background 0.041
[12] = arabinose induction (level): Low, raw OD600 reference: median of DMSO wells 0.417, cell-free background 0.041
[13] = arabinose 100 nM, raw OD600 reference: median of DMSO wells 0.413, cell-free background 0.052
[14] = arabinose 10000000 nM, raw OD600 reference: median of DMSO wells […], cell-free background 0.052

Question: How did the growth [1] turn out when `CN1CCN(CCCN2c3ccccc3Sc3ccc(S(=O)(=O)N(C)C)cc32)CC1` [Thioproperazine dimesylate] was run?
Answer: Its growth is 0.181 ± 0.0045.

Question: What about the growth [2, 6] of the same compound?
Answer: The growth was 0.165 ± 0.0059.

Question: And the growth [2, 7]?
Answer: The growth was 0.196 ± 0.0078.

Question: What about the growth [2, 8] of the same compound?
Answer: The growth was 0.195 ± 0.0039.

Question: And the growth [2, 9]?
Answer: The growth was 0.106 ± 0.0049.

Question: And the growth [2, 10]?
Answer: The growth was 0.173 ± 0.0023.

Question: And the growth [3, 11]?
Answer: The growth was 0.171 ± 0.017.

Question: And the growth [3, 12]?
Answer: The growth was 0.246 ± 0.049.

Question: And the growth [4]?
Answer: Its growth is 0.409 ± 0.041.

Question: And the growth [5, 13]?
Answer: The growth was 0.404 ± 0.0053.

Question: What about the growth [5, 14] of the same compound?
Answer: Its growth is 0.232 ± 0.0024.

Question: With `CN(C/C=C/C#CC(C)(C)C)Cc1cccc2ccccc12` [Terbinafine] as the compound, how does the growth [1] read?
Answer: The growth was 0.214 ± 0.0072.

Question: And the growth [2, 6]?
Answer: Its growth is 0.272 ± 0.0085.

Question: What about the growth [2, 7] of the same compound?
Answer: The growth was 0.226 ± 0.025.

Question: And the growth [2, 8]?
Answer: The growth was 0.177 ± 0.0062.

Question: And the growth [2, 9]?
Answer: Its growth is 0.085 ± 0.0043.

Question: What about the growth [2, 10] of the same compound?
Answer: The growth was 0.174 ± 0.0062.

Question: And the growth [3, 11]?
Answer: Its growth is 0.296 ± 0.046.

Question: What about the growth [3, 12] of the same compound?
Answer: Its growth is 0.41 ± 0.037.

Question: What about the growth [5, 13] of the same compound?
Answer: Its growth is 0.145 ± 0.035.

Question: What about the growth [5, 14] of the same compound?
Answer: The growth was 0.0574 ± 0.0026.

Question: What does the source list for `Oc1c(Cl)cc(Cl)c(Cl)c1Cc1c(O)c(Cl)cc(Cl)c1Cl` [Hexachlorophene]?
Answer: growth [1]: 0.0444 ± 0.00067; growth [2, 6]: 0.04387 ± 0.00038; growth [2, 7]: 0.0445 ± 0.00086; growth [2, 8]: 0.04433 ± 0.00015; growth [2, 9]: 0.04387 ± 5.8e-05; growth [2, 10]: 0.0464 ± 0.0029; growth [3, 11]: 0.0582 ± 0.0021; growth [3, 12]: 0.0553 ± 0.004; growth [5, 13]: 0.063 ± 0.0035; growth [5, 14]: 0.0602 ± 0.0016

Question: Which results are given for `Cc1ccc2c(c1)c1c3n2CCNC3CCC1` (centres undefined) [Pirlindole mesylate]?
Answer: growth [1]: 0.215 ± 0.0049; growth [2, 6]: 0.252 ± 0.0064; growth [2, 7]: 0.262 ± 0.0058; growth [2, 8]: 0.182 ± 0.022; growth [2, 9]: 0.148 ± 0.003; growth [2, 10]: 0.165 ± 0.011; growth [3, 11]: 0.177 ± 0.0082; growth [3, 12]: 0.259 ± 0.028; growth [4]: 0.485 ± 0.052; growth [5, 13]: 0.397 ± 0.0065; growth [5, 14]: 0.351 ± 0.011

Question: Which growth [1] does the source give for `C=C1C[C@H]2[C@@H]3C=C(C)C4=CC(=O)CC[C@]4(C)[C@H]3CC[C@]2(C)[C@@]1(OC(C)=O)C(C)=O` [Melengestrol acetate] here?
Answer: Its growth is 0.20603 ± 0.00015.

Question: And the growth [2, 6]?
Answer: Its growth is 0.281 ± 0.013.

Question: And the growth [2, 7]?
Answer: Its growth is 0.295 ± 0.011.

Question: And the growth [2, 8]?
Answer: The growth was 0.166 ± 0.0027.

Question: And the growth [2, 9]?
Answer: Its growth is 0.176 ± 0.0085.

Question: What about the growth [2, 10] of the same compound?
Answer: The growth was 0.148 ± 0.0027.

Question: And the growth [3, 11]?
Answer: The growth was 0.213 ± 0.071.

Question: And the growth [3, 12]?
Answer: Its growth is 0.343 ± 0.11.

Question: What about the growth [4] of the same compound?
Answer: The growth was 0.205 ± 0.053.

Question: And the growth [5, 13]?
Answer: Its growth is 0.3558 ± 0.0033.

Question: And the growth [5, 14]?
Answer: The growth was 0.142 ± 0.053.

Question: Which growth [1] does the source give for `COC(=O)C1=C(C)NC(C)=C(C(=O)OC(C)C)C1c1cccc2nonc12` (centres undefined) [Isradipine] here?
Answer: Its growth is 0.149 ± 0.0056.

Question: What about the growth [2, 6] of the same compound?
Answer: The growth was 0.206 ± 0.0037.

Question: What about the growth [2, 7] of the same compound?
Answer: The growth was 0.254 ± 0.015.

Question: And the growth [2, 8]?
Answer: The growth was 0.164 ± 0.0057.

Question: And the growth [2, 9]?
Answer: Its growth is 0.0817 ± 0.0022.

Question: What about the growth [2, 10] of the same compound?
Answer: The growth was 0.154 ± 0.0037.

Question: And the growth [3, 11]?
Answer: Its growth is 0.166 ± 0.018.

Question: And the growth [3, 12]?
Answer: The growth was 0.259 ± 0.041.

Question: What about the growth [5, 13] of the same compound?
Answer: Its growth is 0.394 ± 0.01.

Question: And the growth [5, 14]?
Answer: The growth was 0.167 ± 0.038.

Question: What does the source list for `CCOc1ccccc1OCC1CNCCO1` (centres undefined) [Viloxazine hydrochloride]?
Answer: growth [1]: 0.236 ± 0.0043; growth [2, 6]: 0.294 ± 0.023; growth [2, 7]: 0.273 ± 0.0049; growth [2, 8]: 0.193 ± 0.011; growth [2, 9]: 0.196 ± 0.01; growth [2, 10]: 0.135 ± 0.0069; growth [3, 11]: 0.251 ± 0.022; growth [3, 12]: 0.386 ± 0.012; growth [5, 13]: 0.406 ± 0.011; growth [5, 14]: 0.366 ± 0.0079

Question: What does the source list for `NCCCCCC(=O)O` [Aminocaproic acid]?
Answer: growth [1]: 0.249 ± 0.0031; growth [2, 6]: 0.314 ± 0.019; growth [2, 7]: 0.257 ± 0.016; growth [2, 8]: 0.1768 ± 0.00047; growth [2, 9]: 0.172 ± 0.0099; growth [2, 10]: 0.161 ± 0.0086; growth [3, 11]: 0.47 ± 0.023; growth [3, 12]: 0.438 ± 0.028; growth [5, 13]: 0.407 ± 0.017; growth [5, 14]: 0.354 ± 0.025

Question: Which growth [1] does the source give for `CN1CCc2cccc3c2[C@H]1Cc1ccc(O)c(O)c1-3` [R(-) Apomorphine hydrochloride hemihydrate] here?
Answer: The growth was 0.0618 ± 0.002.

Question: What about the growth [2, 6] of the same compound?
Answer: The growth was 0.292 ± 0.0093.

Question: What about the growth [2, 7] of the same compound?
Answer: The growth was 0.254 ± 0.0078.

Question: What about the growth [2, 8] of the same compound?
Answer: The growth was 0.181 ± 0.019.

Question: And the growth [2, 9]?
Answer: Its growth is 0.0652 ± 0.0022.

Question: And the growth [2, 10]?
Answer: The growth was 0.14 ± 0.0033.

Question: What about the growth [3, 11] of the same compound?
Answer: The growth was 0.152 ± 0.027.

Question: And the growth [3, 12]?
Answer: Its growth is 0.147 ± 0.066.

Question: What about the growth [5, 13] of the same compound?
Answer: The growth was 0.407 ± 0.0077.

Question: What about the growth [5, 14] of the same compound?
Answer: Its growth is 0.199 ± 0.11.

Question: Which results are given for `Nc1cc(-c2ccncc2)c[nH]c1=O` [Amrinone]?
Answer: growth [1]: 0.237 ± 0.0081; growth [2, 6]: 0.308 ± 0.015; growth [2, 7]: 0.277 ± 0.017; growth [2, 8]: 0.193 ± 0.012; growth [2, 9]: 0.188 ± 0.0077; growth [2, 10]: 0.162 ± 0.008; growth [3, 11]: 0.463 ± 0.012; growth [3, 12]: 0.385 ± 0.074; growth [5, 13]: 0.38 ± 0.043; growth [5, 14]: 0.362 ± 0.026

Question: For `CC(=O)O[C@]1(C(C)=O)CC[C@H]2[C@@H]3C=C(Cl)C4=CC(=O)[C@@H]5C[C@@H]5[C@]4(C)[C@H]3CC[C@@]21C` [Cyproterone acetate], which growth [1] is on record?
Answer: The growth was 0.1672 ± 0.001.

Question: What about the growth [2, 6] of the same compound?
Answer: Its growth is 0.168 ± 0.0067.

Question: And the growth [2, 7]?
Answer: Its growth is 0.125 ± 0.027.

Question: What about the growth [2, 8] of the same compound?
Answer: Its growth is 0.122 ± 0.0081.

Question: What about the growth [2, 9] of the same compound?
Answer: Its growth is 0.0693 ± 0.0035.

Question: And the growth [2, 10]?
Answer: Its growth is 0.0975 ± 0.0046.

Question: What about the growth [3, 11] of the same compound?
Answer: The growth was 0.111 ± 0.041.

Question: What about the growth [3, 12] of the same compound?
Answer: The growth was 0.109 ± 0.0055.

Question: What about the growth [4] of the same compound?
Answer: Its growth is 0.355 ± 0.17.

Question: What about the growth [5, 13] of the same compound?
Answer: Its growth is 0.385 ± 0.035.

Question: What about the growth [5, 14] of the same compound?
Answer: Its growth is 0.0934 ± 0.024.
